Consider 21 molecules from PubChem BioAssay.

In assay [1] the test system is XIP peptide (Xip251-270) binding. As to the kind of experiment: XIP fragment 251-270 binding compounds – biochemical, small-molecule microarray, fluorescence 635/667 nm, 0.1 µg/mL protein, primary screen (AID 1182). The following applies: fluorescent protein binding, 635 nm, higher = more signal, called active from +8 up or from −8 down.
The subject of assay [2] is XIP peptide (Xip251-270). As to the kind of experiment: compounds binding XIP fragment 251-270 – biochemical, small-molecule microarray, fluorescence 635/667 nm, 0.5 µg/mL protein, primary screen (AID 1183). The following applies: fluorescence 635 nm, higher = more signal.
Assay [3] is described as follows: blood-stage malaria parasite viability loss – strain 3D7, DAPI fluorescence, 100 nL, primary screen (AID 1184).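 Note: parasites grown inside human red blood cells in medium with human serum.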 As to conditions: P. falciparum 3D7 growth, 3 d, higher = more signal.
Assay [4] addresses Homeobox protein Hox-A13 (Mus musculus) (UniProt Q62424). As to the kind of experiment: disruptors of Hoxa13 oligonucleotide interaction – biochemical, fluorescence polarization, labeled oligonucleotide, primary screen (AID 1185). As to conditions: Hoxa13:DNA binding, 15 min, higher = more signal, called active from +8 up or from −8 down.
The nature of assay [5]: blockers of DNA damage checkpoint Chk1 activation – imaging, HeLa, hydroxyurea, phospho-Chk1 antibody, percent positive cells, primary screen (AID 1186). As to conditions: hydroxyurea-induced phospho-Chk1 immunofluorescence imaging, higher = more signal.
Assay [6] in a line: blockers of DNA damage checkpoint Chk1 activation – imaging, HeLa, hydroxyurea, phospho-Chk1 nuclear intensity, primary screen (AID 1187). The following applies: hydroxyurea-induced phospho-Chk1 immunofluorescence imaging, higher = more signal.

Active and inactive are the calls of the source. Unless noted, the rule behind the calls is not given here.

Chain of Homeobox protein Hox-A13 (Mus musculus) (Q62424 whole entry, looked up): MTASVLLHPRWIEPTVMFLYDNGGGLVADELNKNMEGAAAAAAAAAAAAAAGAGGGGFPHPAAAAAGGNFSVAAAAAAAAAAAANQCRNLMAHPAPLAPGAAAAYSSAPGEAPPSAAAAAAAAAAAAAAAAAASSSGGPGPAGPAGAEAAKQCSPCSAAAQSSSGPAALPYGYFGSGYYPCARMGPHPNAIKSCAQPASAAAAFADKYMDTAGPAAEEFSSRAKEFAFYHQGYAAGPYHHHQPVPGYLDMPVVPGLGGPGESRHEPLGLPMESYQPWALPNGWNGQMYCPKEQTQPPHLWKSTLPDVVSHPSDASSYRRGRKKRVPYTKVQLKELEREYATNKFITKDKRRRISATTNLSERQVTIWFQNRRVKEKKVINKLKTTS

Take `C=CCC(OC(C)=O)[C@@H]1[C@@H](N(Cc2cc3ccccc3o2)C(=O)Cc2ccc(OC)cc2)c2cc(OCCCO)ccc2N1C(=O)Cc1ccc2ccccc2c1` (stereo partly specified): the composite z-score in assay [1] was -0.324 (inactive); in assay [2] it was -0.375. Also, the z-score in assay [3] is -2.15; in assay [4] it was -1.62 (inactive); in assay [5] it was 0.405 (inactive); in assay [6], 0.517 (inactive).

For `COC(=O)[C@@H]1N=C(c2ccc(OCCCO)cc2)O[C@@H]1c1ccccc1CN=[N+]=[N-]`, the results for the composite z-score in assay [1] and in assay [2] were 0.0222 (inactive) and 0.362, respectively. Also, the z-score in assay [3] is -0.776; in assay [4], -2.74 (inactive); in assay [5], -0.196 (inactive); in assay [6], -0.0701 (inactive).

For the molecule `C=CC[C@]1(C(=O)OC)N=C(c2ccc(OCCCO)cc2)O[C@H]1c1ccccc1N=[N+]=[N-]`, the figures for the composite z-score in assay [1] and in assay [2] were 1.61 (inactive) and 0.867, respectively. Moreover, the z-score is -2.21 in assay [3], -3.31 (inactive) in assay [4], -0.179 (inactive) in assay [5] and 0.059 (inactive) in assay [6].

As to `CCCCC(O)C1C=CC2C(=O)NC(=O)C2N1Nc1ccccn1` (stereo unspecified), the composite z-score was -0.634 (inactive) in assay [1] and 0.146 in assay [2]. The z-score is 0.993 in assay [3], -1.21 (inactive) in assay [4], 0.846 (inactive) in assay [5] and 0.318 (inactive) in assay [6].

Turning to `O=C1C2C=CC(C(O)c3ccc([N+](=O)[O-])cc3)N(Nc3ccccc3)C2C(=O)N1c1ccccc1` (stereo unspecified), the composite z-score in assay [1] is 0.392 (inactive); in assay [2], 0.467. Further, the z-score in assay [3] was 0.45; in assay [4], -4.48 (inactive); in assay [5] it was 0.226 (inactive); in assay [6] it was -0.168 (inactive).

On to `CC(=O)NCCCC[C@@H]1NC(=O)[C@H]2C[C@@H](C(=O)NCCCCCC[N+](C)(C)C)[C@@H](c3ccc(O)cc3)N2C1=O`, for which the composite z-score in assay [1] is 0.265 (inactive); in assay [2] it was 0.883. Moreover, the z-score in assay [3] was -0.0467; in assay [4], -2.81 (inactive); in assay [5], -0.207 (inactive); in assay [6] it was 0.0348 (inactive).

With `CCOC(=O)C[C@H]1[C@H](OC(=O)Cc2ccc3c(c2)OCO3)[C@@H](NC(=O)c2ccccc2)c2cc(OCCCO)ccc2N1C(=O)Cc1ccc(OC)cc1`, the composite z-score in assay [1] is 0.659 (inactive); in assay [2] it was 0.288. Also, the z-score is -1.35 in assay [3], -3 (inactive) in assay [4], -1.29 (inactive) in assay [5] and -1.25 (inactive) in assay [6].

Consider `C=CCC(OC(C)=O)[C@@H]1[C@@H](N(Cc2cccc3ccccc23)C(=O)c2ccc(-c3ccccc3)cc2)c2cc(OCCCO)ccc2N1C(=O)c1ccc2ccccc2n1` (stereo partly specified), for which the figures for the composite z-score in assay [1] and in assay [2] were -0.268 (inactive) and 0.0494, respectively. Further, the z-score in assay [3] was -0.198; in assay [4], -1.17 (inactive); in assay [5] it was 0.116 (inactive); in assay [6], -0.14 (inactive).

In the case of `C#CCN([C@H](/C=C/C1CC1)[C@@H](O)Cc1ccccc1)[C@@H](Cc1ccccc1)C(=O)OC`, the composite z-score in assay [1] was 0.17 (inactive); in assay [2] it was -0.205. Also, the z-score in assay [3] is -0.752; in assay [4], -4.57 (inactive); in assay [5] it was -0.587 (inactive); in assay [6], -0.959 (inactive).

On to `O=C1c2ccccc2[C@](Cc2ccccc2I)(C(=O)O)[C@H](c2ccc(CO)cc2)N1Cc1ccccc1`, for which the composite z-score in assay [1] is 0.947 (inactive); in assay [2], 0.754. Moreover, the z-score in assay [3] is 0.387; in assay [4] it was -4.44 (inactive); in assay [5] it was -0.422 (inactive); in assay [6] it was -0.204 (inactive).

On to `COc1cc2c(cc1O)C(c1ccc(CN3CCCC3)cc1)N(Cc1cccc(OC(F)(F)F)c1)CC2` (stereo unspecified), for which the composite z-score was -0.153 (inactive) in assay [1] and 0.156 in assay [2]. For the same molecule, the z-score in assay [3] was -2.1; in assay [4], -2.99 (inactive); in assay [5] it was 0.0325 (inactive); in assay [6], 0.348 (inactive).

`CC(C)C[C@H]1NC(=O)[C@@H](C)NC(=O)[C@@]23C(=O)N[C@@H](Cc4ccccc4)C2[C@H](C)[C@@]2(C)O[C@H]2C3/C=C/C/C=C\CNC1=O` (stereo partly specified): the results for the composite z-score in assay [1] and in assay [2] were 1.06 (inactive) and 0.679, respectively. Further, the z-score in assay [3] was 0.234; in assay [4] it was -6.94 (inactive); in assay [5], 0.255 (inactive); in assay [6] it was 0.0218 (inactive).

On to `CCCCCN1CC=CC23O[C@@H]4C=CCOC(=O)[C@@H]4[C@H]2C(=O)N(CCCCCO)[C@@H]3C1=O` (stereo partly specified), for which the values for the composite z-score in assay [1] and in assay [2] were 0.213 (inactive) and -0.228, respectively. Besides, the z-score is -0.423 in assay [3], -3.88 (inactive) in assay [4], -0.845 (inactive) in assay [5] and -0.498 (inactive) in assay [6].

In the case of `CC(C)CNC(=O)[C@@H]1c2ccccc2C(=O)N(C2Cc3ccccc3C2)[C@H]1c1ccc(CO)cc1`, the composite z-score in assay [1] is 0.45 (inactive); in assay [2], 0.509. Besides, the z-score in assay [3] is 0.134; in assay [4], -2.36 (inactive); in assay [5] it was -0.281 (inactive); in assay [6], -0.121 (inactive).

On to `CCCCNC(=O)c1ccc(C#C[Si](C)(C)C)c(OC(C)=O)c1`, for which the figures for the composite z-score in assay [1] and in assay [2] were -0.0158 (inactive) and -0.351, respectively. The z-score was -1.27 in assay [3], -4.82 (inactive) in assay [4], 0.0588 (inactive) in assay [5] and 0.103 (inactive) in assay [6].

For `COCCOC(=O)N1C(=O)[C@@]2(c3cc(C#CCC(C(=O)OC)C(=O)OC)ccc31)[C@H](c1ccc(OCCO)cc1)N1[C@H](c3ccccc3)[C@H](c3ccccc3)OC(=O)[C@H]1[C@@H]2C(=O)N1CCCCCCC1`, the composite z-score in assay [1] was 0.836 (inactive); in assay [2], 0.523. Also, the z-score in assay [3] is -2.09; in assay [4], -15.5 (active); in assay [5], -0.181 (inactive); in assay [6], 0.106 (inactive).

As to `C[C@H]1C2[C@H](Cc3ccccc3)NC(=O)[C@]23C(=O)NCC(=O)N2CCC[C@H]2C(=O)NC/C=C\C/C=C/C3[C@@H]2O[C@]12C` (stereo partly specified), the composite z-score is 0.358 (inactive) in assay [1] and 0.341 in assay [2]. For the same molecule, the z-score was 0.876 in assay [3], -2.22 (inactive) in assay [4], 0.353 (inactive) in assay [5] and 0.133 (inactive) in assay [6].

Take `CN(C)CCCNC(=O)[C@@]1(Cc2ccccc2I)c2ccccc2C(=O)N(Cc2ccccc2)[C@H]1c1ccc(CO)cc1`: the results for the composite z-score in assay [1] and in assay [2] were 0.869 (inactive) and 0.828, respectively. Moreover, the z-score in assay [3] is -2.21; in assay [4] it was -0.783 (inactive); in assay [5], 0.22 (inactive); in assay [6], 0.276 (inactive).

In the case of `CC(C)C[C@H]1NC(=O)[C@@]23C(=O)N[C@@H](Cc4ccccc4)C2[C@H](C)[C@@]2(C)O[C@H]2C3/C=C/C/C=C\CNC(=O)[C@@H]2CCCN2C1=O` (stereo partly specified), the composite z-score is 1.73 (inactive) in assay [1] and 0.0626 in assay [2]. Also, the z-score in assay [3] is 1.18; in assay [4], -5.47 (inactive); in assay [5] it was 0.216 (inactive); in assay [6], 0.162 (inactive).

For the molecule `C=CCC(OC(C)=O)[C@@H]1[C@@H](N(Cc2ccc(-c3cccc(C(F)(F)F)c3)o2)C(=O)c2cccc3ccccc23)c2cc(OCCCO)ccc2N1C(=O)c1ccc2ccccc2n1` (stereo partly specified), the composite z-score was -0.279 (inactive) in assay [1] and -0.0301 in assay [2]. Further, the z-score in assay [3] is -2.15; in assay [4] it was -2.09 (inactive); in assay [5] it was -0.131 (inactive); in assay [6], 0.228 (inactive).

As to `COCCCNC(=O)[C@@H]1c2ccccc2C(=O)N(Cc2cc(C(F)(F)F)cc(C(F)(F)F)c2)[C@H]1c1ccc(CO)cc1`, the values for the composite z-score in assay [1] and in assay [2] were -0.313 (inactive) and -0.903, respectively. The z-score is -1.14 in assay [3], -3.22 (inactive) in assay [4], -0.334 (inactive) in assay [5] and -0.768 (inactive) in assay [6].
